# Measurements published in PubChem BioAssay (Tox21).
# Records with an inconclusive call do not appear. A call without a number means that no potency is given here. A number with no mark means an inactive call. Activity calls are given as the source filed them. Calls come from the whole dose curve; as a rule, active = well fitted inhibition curve with a large enough effect in the signal ratio in the repeat runs, with a control signal flat; inconclusive = weak or mixed curves, or effect the other way; inactive = flat fitted curve, though single readings scatter; the % refers to the signal ratio.
# Molecular target: D(2) dopamine receptor (Homo sapiens) (UniProt P14416)
# Sequence (P14416 whole entry, looked up): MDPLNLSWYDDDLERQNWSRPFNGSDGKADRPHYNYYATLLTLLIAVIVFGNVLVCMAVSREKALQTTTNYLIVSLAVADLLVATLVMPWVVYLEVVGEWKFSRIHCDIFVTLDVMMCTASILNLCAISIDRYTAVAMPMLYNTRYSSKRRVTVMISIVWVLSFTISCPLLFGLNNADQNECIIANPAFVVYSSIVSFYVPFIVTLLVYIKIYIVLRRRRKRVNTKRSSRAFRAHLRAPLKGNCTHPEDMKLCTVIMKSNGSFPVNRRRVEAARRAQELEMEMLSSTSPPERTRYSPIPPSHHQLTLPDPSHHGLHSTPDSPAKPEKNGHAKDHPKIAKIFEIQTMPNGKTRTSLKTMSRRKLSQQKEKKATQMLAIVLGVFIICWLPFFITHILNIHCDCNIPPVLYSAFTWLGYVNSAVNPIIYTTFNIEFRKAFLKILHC
# Test: Dopamine D2 receptor (DRD2) small molecule antagonists, cell-based qHTS assay (AID 1963595)
# Details: HEK293-DRD2 cAMP HTRF antagonist mode; series mostly up to 92.4 µM
# In short: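 Antagonism was scored as restored cAMP in HEK293-DRD2 cells. These cells were stimulated with 200 nM NKH477 and 12 nM quinpirole for 30 min at room temperature, in the presence of 0.1 mM Ro20-1724.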
Compound,Potency,"activity change, negative = inhibition"
O=c1cc(-c2ccccc2)oc2ccccc12,inactive,
O=C(O)c1cc2ccccc2cc1O,inactive,
CS(=O)(=O)c1ccc(Cl)cc1,inactive,
S=C(NC1CCCCC1)NC1CCCCC1,inactive,
O=C(O)CCCCCCCCCCCC(=O)O,inactive,
N[C@H](Cc1c[nH]c2ccccc12)C(=O)O,inactive,
CC[C@H](c1ccc(O)cc1)[C@@H](CC)c1ccc(O)cc1,inactive,
C=CC(C)(O)CCC=C(C)C (stereo not drawn),inactive,
O=[N+]([O-])c1ccc2nc[nH]c2c1,inactive,
CC(C)(c1cc(Br)c(O)c(Br)c1)c1cc(Br)c(O)c(Br)c1,inactive,
BrC1CCC(Br)C(Br)CCC(Br)C(Br)CCC1Br (stereo not drawn),inactive,
COC(=O)Nc1nc2ccc(Sc3ccccc3)cc2[nH]1,inactive,
CC(=O)OCc1ccccc1,inactive,
c1ccc2c(c1)-c1cccc3c1c-2cc1ccccc13,inactive,
CN1Cc2c(N)cccc2C(c2ccccc2)C1 (stereo not drawn),inactive,
CCCc1ccc(O)cc1,inactive,
Cc1cccnc1,inactive,

Compound,Potency,"activity change, negative = inhibition"
CCC(C)c1ccccc1O (stereo not drawn),inactive,
CC1=CC[C@@H]2C[C@H]1C2(C)C,,-2.93% [at 18.9 µM]
OC1CCCC1,inactive,
NS(=O)(=O)c1ccc(N2CCCCS2(=O)=O)cc1,inactive,
N[C@@H](Cc1c[nH]c2ccccc12)C(=O)O,inactive,
N[C@@H](Cc1c[nH]c2ccc(O)cc12)C(=O)O,inactive,
CC(COCC(C)OC(=O)c1ccccc1)OC(=O)c1ccccc1 (stereo not drawn),inactive,
O=C(O)/C=C/c1ccccc1,inactive,
CCCCCOC(C)=O,inactive,
CC(=O)OC1CC(C)OC(C)O1 (stereo not drawn),inactive,
COc1ccc(COC(C)=O)cc1,inactive,
CCCCCCCCCCCCOCCO,inactive,
Cc1ccc(C(C)C)cc1O,inactive,
CC(C)(C)c1cc(Cc2cc(C(C)(C)C)c(O)c(C(C)(C)C)c2)cc(C(C)(C)C)c1O,inactive,
CCCCOCCOCCOC(=O)CCCCC(=O)OCCOCCOCCCC,inactive,
O=C(O)Cc1cccc(-c2cc(CCCCCCc3ccc(O[C@H]4O[C@H](CO)[C@@H](O)[C@H](O)[C@@H]4O)c(-c4cccc(CC(=O)O)c4)c3)ccc2O[C@H]2O[C@H](CO)[C@@H](O)[C@H](O)[C@@H]2O)c1,,-1.71% [at 0.348 µM]
